According to PubChem BioAssay AID1159580 (chemical genetic matrix, 2015):
Values joined by “and” are separate entries in the source; they are usually repeats but may differ in a detail not shown here. Identical values can stand only once. Out of some 5,500 compounds screened, about 2,000 (36%) were called active. Roughly 18% stayed inconclusive and do not appear here. No stated cut-off is given here; in the data, active means normalized growth mostly below about 0.91 (no sharp cut-off); inconclusive means no clear call, values can overlap the other calls; inactive means mostly above about 0.92. The list shows a part of the results.

Assay: chemical genetic growth profiling, strain panel (AID 1159580);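 further: tested at 20 µM; growth read once vehicle control cultures reached saturation at 30 °C; 1 = growth at the plate median or of vehicle wells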
Conditions: S. cerevisiae deletion strains, growth OD
[1] = locus YAL013W, strain DEP1, stronger effect = lower value
[2] = locus YDR150W, strain NUM1, stronger effect = lower value
[3] = locus YMR307W, strain GAS1, stronger effect = lower value
[4] = locus YNL322C, strain KRE1, stronger effect = lower value
[5] = locus YPL241C, strain CIN2, stronger effect = lower value

Measured: normalized growth

CCCCCC/C=C\CCCCCCCc1cccc(O)c1C(=O)O
inactive: [1] 1.08 | locus YAL021C, strain ccr4, stronger effect = lower value 0.972 | locus YAL026C, strain drs2, stronger effect = lower value 0.979 | locus YAL030W, strain snc1, stronger effect = lower value 0.974 | locus YBL061C, strain skt5, stronger effect = lower value 0.98 | locus YBR009C, strain hhf1, stronger effect = lower value 0.997 | locus YBR021W, strain FUR4, stronger effect = lower value 0.929 | locus YBR023C, strain chs3, stronger effect = lower value 0.967 | locus YBR171W, strain sec66, stronger effect = lower value 1.05 | locus YBR229C, strain ROT2, stronger effect = lower value 0.988 | locus YBR231C, strain swc5, stronger effect = lower value 0.942 | locus YBR279W, strain paf1, stronger effect = lower value 0.984 | locus YCL011C, strain gbp2, stronger effect = lower value 0.95 | locus YCL016C, strain dcc1, stronger effect = lower value 0.989 | locus YCL029C, strain bik1, stronger effect = lower value 0.985 | locus YCL061C, strain MRC1, stronger effect = lower value 0.989 | locus YCL069W, strain vba3, stronger effect = lower value 0.938 | locus YCR088W, strain abp1, stronger effect = lower value 0.972 | locus YDL005C, strain med2, stronger effect = lower value 0.958 | locus YDL035C, strain GPR1, stronger effect = lower value 1.05 | locus YDL040C, strain nat1, stronger effect = lower value 0.967 | locus YDL074C, strain BRE1, stronger effect = lower value 0.992 | locus YDL101C, strain DUN1, stronger effect = lower value 1.01 | locus YDL185W, strain tfp1, stronger effect = lower value 1.01 | locus YDL192W, strain arf1, stronger effect = lower value 1 | locus YDR001C, strain nth1, stronger effect = lower value 0.983 | locus YDR069C, strain doa4, stronger effect = lower value 0.971 | locus YDR101C, strain arx1, stronger effect = lower value 0.987 | locus YDR137W, strain rgp1, stronger effect = lower value 0.939 | [2] 1.04 | locus YDR159W, strain sac3, stronger effect = lower value 0.974 | locus YDR162C, strain NBP2, stronger effect = lower value 1.06 | locus YDR195W, strain ref2 0.975 | locus YDR297W, strain sur2, stronger effect = lower value 0.979 | locus YDR318W, strain mcm21, stronger effect = lower value 0.995 | locus YDR334W, strain swr1, stronger effect = lower value 0.956 | locus YDR335W, strain msn5, stronger effect = lower value 0.975 | locus YDR388W, stronger effect = lower value 1.01 | locus YDR392W, strain spt3, stronger effect = lower value 0.813 | locus YDR502C, strain sam2, stronger effect = lower value 1.01 | locus YEL003W, strain gim4, stronger effect = lower value 0.982 | locus YEL037C, strain rad23, stronger effect = lower value 0.965 | locus YEL061C, strain CIN8 (second series), stronger effect = lower value 0.953 | locus YEL061C, strain CIN8, stronger effect = lower value 1.01 | locus YER015W, strain faa2, stronger effect = lower value 0.982 | locus YER016W, strain bim1, stronger effect = lower value 0.976 | locus YER110C, stronger effect = lower value 0.981 | locus YER111C, strain swi4, stronger effect = lower value 0.947 | locus YER155C, strain BEM2, stronger effect = lower value 0.991 | locus YER167W, strain BCK2, stronger effect = lower value 1.01 | locus YFR010W, strain ubp6, stronger effect = lower value 0.993 | locus YGL078C, strain dbp3, stronger effect = lower value 0.995 | locus YGL086W, strain mad1, stronger effect = lower value 0.989 | locus YGL167C, strain pmr1, stronger effect = lower value 0.966 | locus YGL173C, strain kem1, stronger effect = lower value 0.976 | locus YGL227W, strain vid30, stronger effect = lower value 0.955 | locus YGL240W, strain doc1, stronger effect = lower value 0.976 | locus YGL248W, strain PDE1, stronger effect = lower value 1.01 | locus YGL253W, strain hxk2, stronger effect = lower value 0.975 | locus YGR135W, strain pre9, stronger effect = lower value 1.03 | locus YGR252W, strain gcn5, stronger effect = lower value 1.04 | locus YHR013C, strain ard1, stronger effect = lower value 0.956 | locus YHR027C, strain rpn1, stronger effect = lower value 0.992 | locus YHR030C, strain SLT2, stronger effect = lower value 1 | locus YHR079C, strain IRE1 (second series), stronger effect = lower value 0.992 | locus YHR079C, strain IRE1, stronger effect = lower value 1.01 | locus YHR094C, strain hxt1, stronger effect = lower value 0.992 | locus YHR129C, strain ARP1, stronger effect = lower value 0.998 | locus YHR142W, strain chs7, stronger effect = lower value 0.974 | locus YHR200W, strain rpn10, stronger effect = lower value 1 | locus YIL066C, strain RNR3, stronger effect = lower value 1.03 | locus YIL073C, strain SPO22, stronger effect = lower value 1.3 | locus YIL125W, strain kgd1, stronger effect = lower value 0.994 | locus YIR030C, strain dcg1, stronger effect = lower value 0.995 | locus YJL092W, strain hpr5, stronger effect = lower value 0.941 | locus YJL095W, strain BCK1 (second series), stronger effect = lower value 0.97 | locus YJL095W, strain BCK1, stronger effect = lower value 0.991 and 0.952 | locus YJL115W, strain asf1, stronger effect = lower value 0.972 | locus YJL129C, strain trk1, stronger effect = lower value 0.914 | locus YJL134W, strain LCB3, stronger effect = lower value 1 | locus YJL154C, strain vps35, stronger effect = lower value 0.971 | locus YJL164C, strain tpk1, stronger effect = lower value 0.999 | locus YJL166W, strain qcr8, stronger effect = lower value 0.976 | locus YJL168C, strain set2, stronger effect = lower value 0.988 | locus YJL187C, strain SWE1 (second series), stronger effect = lower value 0.997 | locus YJR043C, strain POL32, stronger effect = lower value 1.06 | locus YJR066W, strain TOR1, stronger effect = lower value 0.968 | locus YKL009W, strain mrt4, stronger effect = lower value 1.02 | locus YKL068W, stronger effect = lower value 1.01 | locus YKL085W, strain MDH1 (second series), stronger effect = lower value 0.997 | locus YKL085W, strain MDH1, stronger effect = lower value 0.997 | locus YKL160W, strain elf1, stronger effect = lower value 0.997 | locus YKL190W, strain CNB1, stronger effect = lower value 1.06 | locus YKR001C, strain vps1, stronger effect = lower value 0.989 | locus YKR026C, strain gcn3, stronger effect = lower value 0.961 | locus YKR091W, strain srl3, stronger effect = lower value 0.978 | locus YLL001W, strain dnm1, stronger effect = lower value 0.988 | locus YLL026W, stronger effect = lower value 0.974 | locus YLL041C, strain sdh2, stronger effect = lower value 0.989 | locus YLR027C, strain aat2, stronger effect = lower value 0.986 | locus YLR039C, strain RIC1, stronger effect = lower value 1.01 | locus YLR058C, strain SHM2, stronger effect = lower value 1 | locus YLR102C, strain apc9, stronger effect = lower value 0.987 | locus YLR113W, strain HOG1, stronger effect = lower value 0.946 | locus YLR221C, strain rsa3, stronger effect = lower value 0.944 | locus YLR258W, strain gsy2, stronger effect = lower value 0.957 | locus YLR262C, strain YPT6 (second series), stronger effect = lower value 0.939 | locus YLR262C, strain YPT6, stronger effect = lower value 0.977 | locus YLR268W, strain sec22, stronger effect = lower value 0.991 | locus YLR320W, strain mms22, stronger effect = lower value 0.951 | locus YLR330W, strain CHS5, stronger effect = lower value 1.06 | locus YLR342W, strain FKS1 (second series), stronger effect = lower value 1.03 | locus YLR342W, strain FKS1, stronger effect = lower value 0.964 | locus YLR357W, strain rsc2, stronger effect = lower value 0.953 | locus YLR370C, strain arc18, stronger effect = lower value 0.969 | locus YLR371W, strain rom2, stronger effect = lower value 1 | locus YLR384C, strain iki3, stronger effect = lower value 0.97 | locus YLR418C, strain cdc73, stronger effect = lower value 0.953 | locus YML016C, strain PPZ1, stronger effect = lower value 0.989 | locus YML032C, strain rad52, stronger effect = lower value 1.02 | locus YML120C, strain ndi1, stronger effect = lower value 0.973 | locus YML124C, strain tub3, stronger effect = lower value 0.985 | locus YMR078C, strain ctf18, stronger effect = lower value 0.999 | locus YMR129W, stronger effect = lower value 0.963 | locus YMR205C, strain PFK2, stronger effect = lower value 1.02 | locus YMR223W, strain ubp8, stronger effect = lower value 1.01 | locus YMR231W, strain pep5, stronger effect = lower value 0.999 | locus YMR263W, strain SAP30, stronger effect = lower value 1.03 | [3] 1.01 | locus YNL067W, strain RPL9B, stronger effect = lower value 1.03 | locus YNL071W, strain lat1, stronger effect = lower value 0.97 | locus YNL183C, strain NPR1, stronger effect = lower value 0.923 | locus YNL209W, strain ssb2, stronger effect = lower value 0.974 | locus YNL233W, strain BNI4, stronger effect = lower value 1.01 | locus YNL248C, strain rpa49, stronger effect = lower value 0.983 | locus YNL250W, strain rad50, stronger effect = lower value 0.982 | locus YNL271C, strain bni1, stronger effect = lower value 0.99 | locus YNL298W, strain CLA4, stronger effect = lower value 1.01 | locus YNL307C, strain MCK1, stronger effect = lower value 0.995 | locus YNL322C, strain KRE1 (second series), stronger effect = lower value 0.949 | [4] 1 | locus YNR049C, strain mso1, stronger effect = lower value 0.973 | locus YNR052C, strain pop2, stronger effect = lower value 1.01 | locus YOL012C, strain htz1 0.359 | locus YOL147C, strain pex11, stronger effect = lower value 0.99 | locus YOR001W, strain rrp6, stronger effect = lower value 0.927 | locus YOR061W, strain CKA2, stronger effect = lower value 0.992 | locus YOR069W, strain VPS5, stronger effect = lower value 0.995 | locus YOR070C, strain gyp1, stronger effect = lower value 0.975 | locus YOR080W, strain dia2, stronger effect = lower value 0.988 | locus YOR083W, strain WHI5, stronger effect = lower value 1 | locus YOR106W, strain vam3, stronger effect = lower value 0.985 | locus YOR136W, strain idh2, stronger effect = lower value 0.988 | locus YOR144C, strain elg1, stronger effect = lower value 0.994 | locus YOR184W, strain ser1, stronger effect = lower value 0.999 | locus YOR231W, strain MKK1, stronger effect = lower value 0.997 | locus YOR265W, strain rbl2, stronger effect = lower value 0.987 | locus YOR270C, strain vph1, stronger effect = lower value 1.01 | locus YOR290C, strain snf2, stronger effect = lower value 1 | locus YOR316C, strain cot1, stronger effect = lower value 0.986 | locus YPL051W, strain arl3, stronger effect = lower value 0.974 | locus YPL078C, strain atp4, stronger effect = lower value 0.971 | locus YPL106C, strain sse1, stronger effect = lower value 1.01 | locus YPL240C, strain hsp82, stronger effect = lower value 0.959 | [5] 0.997 | locus YPL256C, strain CLN2, stronger effect = lower value 0.981 | locus YPR119W, strain clb2, stronger effect = lower value 0.985 | locus YPR141C, strain kar3, stronger effect = lower value 0.982 | locus YPR163C, strain tif3, stronger effect = lower value 0.99 | locus YPR167C, strain met16, stronger effect = lower value 1 | strain wtn01, stronger effect = lower value 0.995
active: locus YER155C, strain BEM2 (second series), stronger effect = lower value 0.843 | locus YMR058W, strain fet3, stronger effect = lower value 0.734 | locus YMR125W, strain sto1, stronger effect = lower value 0.852

CCCCC/C=C\CC(O)/C=C/c1cccc(CC(O)CCCCO)n1 (stereo not drawn)
inactive: [1] 1.03 | locus YAL040C, strain CLN3, stronger effect = lower value 0.995 | locus YCL061C, strain MRC1 (second series), stronger effect = lower value 0.996 | [2] 1 | locus YDR363W, strain ESC2, stronger effect = lower value 1.01 | locus YER002W, strain NOP16, stronger effect = lower value 0.982 | [3] 1.01 | locus YNL153C, strain GIM3, stronger effect = lower value 1 | locus YNL175C, strain NOP13, stronger effect = lower value 0.985 | locus YNL197C, strain WHI3, stronger effect = lower value 0.974 | locus YNL224C, strain SQS1, stronger effect = lower value 0.975 | [4] 1.01 | locus YOR083W, strain WHI5 (second series), stronger effect = lower value 0.991 | [5] 0.995
